Laboratory results reported in PubChem BioAssay (Tox21).
Results filed as inconclusive are left out. Calls of active or inactive are those of the source. Unless noted, calls come from the whole dose curve; as a rule, active = well fitted curve in the direction sought with a large enough effect in the repeat runs; inconclusive = weak or mixed curves; inactive = no such curve, though single readings can be large; an effect the other way counts as inactive or inconclusive.

Key:
[1] = qHTS RealTime-Glo MT Cell Viability Assay in HEK293 cells - 0 hour (AID 1224880); note: top concentration of the series differs between compounds; nearly all actives have a fitted effect of over 45% in size
In short: (§1)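 Luminescence readout at each listed time point; HEK293, 600 cells/well, RealTime-Glo MT reagent added with cells; compounds pinned (23 nL in DMSO) after 5 h at 37 C; continuous culture at 37 C.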

[2] = A CellTox Green Cytotoxicity Assay to monitor cytotoxicity in HEK293 cells - 32 hour (AID 1224881); note: nearly all actives have a fitted effect of over 40% in size
In short: (§2)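 Read-out: fluorescence of a cell-impermeant cyanine dye staining DNA of dead cells, proportional to cytotoxicity. HEK293, 600 cells/well with reagent, compound (23 nL DMSO) added after 5 h; reads at 0, 8, 16, 24, 32, 40 h.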

[3] = A CellTox Green Cytotoxicity Assay to monitor cytotoxicity in HepG2 cells - 0 hour (AID 1224882); note: nearly all actives have a fitted effect of over 35% in size
In short: (§3)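 HepG2, 600 cells/well premixed w/ CellTox Green; 5 h settle, 37 C/5% CO2; pintool cpd add (DMSO); 37 C, 40 h; fluorescence read at 0, 8, 16, 24, 32, 40 h.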

[4] = A CellTox Green Cytotoxicity Assay to monitor cytotoxicity in HepG2 cells - 32 hour (AID 1224883); note: nearly all actives have a fitted effect of over 50% in size
In short: as §3

[5] = A CellTox Green Cytotoxicity Assay to monitor cytotoxicity in HEK293 cells - 8 hour (AID 1224884); note: nearly all actives have a fitted effect of over 35% in size
In short: as §2

[6] = qHTS RealTime-Glo MT Cell Viability Assay in HepG2 cells - 16 hour (AID 1224885); note: nearly all actives have a fitted effect of over 50% in size
In short: (§4)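 Cells + NanoLuc/prosubstrate dispensed (600 cells/well) → 5 h at 37 C/5% CO2 → compounds in DMSO transferred → 40 h incubation at 37 C, luminescence read at 0, 8, 16, 24, 32, 40 h.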

[7] = qHTS RealTime-Glo MT Cell Viability Assay in HEK293 cells - 24 hour (AID 1224886); note: top concentration of the series differs between compounds; nearly all actives have a fitted effect of over 50% in size
In short: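 Tox21 10K qHTS, HEK293, 600 cells/well, RealTime-Glo reagent co-dispensed with cells; 5 h preincubation, compound by pintool, 37 C, luminescence at 0–40 h.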

[8] = qHTS RealTime-Glo MT Cell Viability Assay in HEK293 cells - 8 hour (AID 1224887); note: top concentration of the series differs between compounds; nearly all actives have a fitted effect of over 50% in size
In short: as §1

[9] = qHTS RealTime-Glo MT Cell Viability Assay in HepG2 cells - 0 hour (AID 1224889); note: nearly all actives have a fitted effect of over 50% in size
In short: as §4

[10] = A CellTox Green Cytotoxicity Assay to monitor cytotoxicity in HepG2 cells - 8 hour (AID 1224890); note: nearly all actives have a fitted effect of over 45% in size
In short: as §3

[11] = qHTS assay to identify small molecule antagonists of the estrogen receptor alpha (ER-alpha) signaling pathway using the BG1 cell line in the presence of 0.1 nM 17-beta-estradiol - cell viability counter screen (AID 1259241); note: nearly all actives have a fitted effect of over 40% in size
In short: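 Live-cell protease activity (CellTiter-Fluor fluorescence, 30 min) was read in the same wells after VM7Luc4E2 cells had been exposed to compounds with 0.1 nM 17beta-estradiol for 22 hr at 37C.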

[12] = qHTS assay to identify small molecule antagonists of the androgen receptor (AR) signaling pathway using the MDA cell line in the presence of 0.5 nM R1881 - cell viability counter screen (AID 1259242); note: nearly all actives have a fitted effect of over 45% in size
In short: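 Live-cell protease fluorescence, CellTiter-Fluor, 30 min at 37C. Cells: MDA-kb2, 3,000/well, preincubated 5 hr. Compounds plus 0.5 nM R1881 final, 16 hr, 37C, 0% CO2.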

[13] = qHTS assay to identify small molecule HDAC inhibitors (AID 1259364);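 note: wild-type HCT-116 cells with endogenous class I/II HDAC activity; top concentration of the series differs between compounds; nearly all actives have a fitted effect of over 45% in size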
In short: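 HCT-116 (wild type), 1,500 cells/well, overnight; compound 2 hr 37C 5% CO2; HDAC-Glo I/II reagent 30 min RT; luminescence readout.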

[14] = qHTS assay to identify small molecule HDAC inhibitors - cell viability counter screen (AID 1259365)
In short: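 HCT-116 (wild type), 1,500 cells/well, overnight 37C/5% CO2; compound in DMSO 2hr; CellTiter-Glo 30min RT; luminescence read.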

[15] = qHTS assay to identify small molecule agonists of the sonic hedgehog signaling (Shh) pathway - cell viability counter screen (AID 1259366); note: nearly all actives have a fitted effect of over 50% in size
In short: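 CellTiter-Fluor fluorescence read-out, 1 hr at 37C, added after 23hr compound exposure. Cells: 3T3 Gli1-Luc, an NIH/3T3 clone with stably integrated Gli1-Luc reporter, plated 4hr before compound.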

[16] = qHTS assay to identify small molecule antagonists of the sonic hedgehog signaling (Shh) pathway - cell viability counter screen (AID 1259367); note: nearly all actives have a fitted effect of over 55% in size
In short: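 Fluorescence read-out (CellTiter-Fluor, 1 hr at 37C) taken after 23 hr compound treatment of 3T3 Gli1-Luc cells stimulated with conditioned medium. Cells were seeded at 2,000 per well and pre-incubated 4 hr.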

[17] = A CellTox Green Cytotoxicity Assay to monitor cytotoxicity in HEK293 cells - 16 hour (AID 1224888); note: nearly all actives have a fitted effect of over 35% in size
In short: as §2

[18] = target: Estrogen receptor (Homo sapiens) (UniProt P03372); experiment: qHTS assay to identify small molecule antagonists of the estrogen receptor alpha (ER-alpha) signaling pathway using the BG1 cell line in the presence of 0.1 nM 17-beta-estradiol (AID 1259244); note: nearly all actives have a fitted effect of over 50% in size
Chain of Estrogen receptor (Homo sapiens) (P03372 whole entry, looked up): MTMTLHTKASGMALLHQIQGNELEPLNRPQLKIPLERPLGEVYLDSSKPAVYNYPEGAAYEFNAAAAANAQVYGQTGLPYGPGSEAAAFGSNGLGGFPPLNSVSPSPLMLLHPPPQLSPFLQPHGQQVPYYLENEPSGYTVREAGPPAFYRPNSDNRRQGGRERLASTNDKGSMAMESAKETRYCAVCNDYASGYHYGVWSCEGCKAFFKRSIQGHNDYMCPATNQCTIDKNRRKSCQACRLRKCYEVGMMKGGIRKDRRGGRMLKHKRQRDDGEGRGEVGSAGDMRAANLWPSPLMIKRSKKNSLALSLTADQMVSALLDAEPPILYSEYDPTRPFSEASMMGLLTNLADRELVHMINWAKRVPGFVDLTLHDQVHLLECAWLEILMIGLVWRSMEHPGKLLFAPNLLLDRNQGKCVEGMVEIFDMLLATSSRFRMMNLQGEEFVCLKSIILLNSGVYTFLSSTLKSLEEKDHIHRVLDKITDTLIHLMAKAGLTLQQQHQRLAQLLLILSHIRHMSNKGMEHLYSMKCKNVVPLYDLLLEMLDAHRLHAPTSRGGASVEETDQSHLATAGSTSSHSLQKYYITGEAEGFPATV
In short: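 Luminescence after ONE-Glo (30 min, room temperature) measured ERE-luciferase activity in VM7Luc4E2 cells treated 22 h with compound and 0.1 nM final 17beta-estradiol as stimulator.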

[19] = qHTS assay to identify small molecule phospholipidosis (PLD) inducers (AID 1259344; active = well fitted curve in the direction sought with a large enough effect; an effect the other way counts as inactive or inconclusive)
In short: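 Read-out is LipidTOX Red fluorescence (ex 595/em 615) imaged in HepG2 cells after 24 h compound exposure at 37 C, with Hoechst nuclear counterstain (ex 352/em 461) allowing per-cell normalisation.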

[20] = target: Androgen receptor (Homo sapiens) (UniProt P10275); experiment: qHTS assay to identify small molecule antagonists of the androgen receptor (AR) signaling pathway using the MDA cell line in the presence of 0.5 nM R1881 (AID 1259243); note: nearly all actives have a fitted effect of over 50% in size
Chain of Androgen receptor (Homo sapiens) (P10275 whole entry, looked up): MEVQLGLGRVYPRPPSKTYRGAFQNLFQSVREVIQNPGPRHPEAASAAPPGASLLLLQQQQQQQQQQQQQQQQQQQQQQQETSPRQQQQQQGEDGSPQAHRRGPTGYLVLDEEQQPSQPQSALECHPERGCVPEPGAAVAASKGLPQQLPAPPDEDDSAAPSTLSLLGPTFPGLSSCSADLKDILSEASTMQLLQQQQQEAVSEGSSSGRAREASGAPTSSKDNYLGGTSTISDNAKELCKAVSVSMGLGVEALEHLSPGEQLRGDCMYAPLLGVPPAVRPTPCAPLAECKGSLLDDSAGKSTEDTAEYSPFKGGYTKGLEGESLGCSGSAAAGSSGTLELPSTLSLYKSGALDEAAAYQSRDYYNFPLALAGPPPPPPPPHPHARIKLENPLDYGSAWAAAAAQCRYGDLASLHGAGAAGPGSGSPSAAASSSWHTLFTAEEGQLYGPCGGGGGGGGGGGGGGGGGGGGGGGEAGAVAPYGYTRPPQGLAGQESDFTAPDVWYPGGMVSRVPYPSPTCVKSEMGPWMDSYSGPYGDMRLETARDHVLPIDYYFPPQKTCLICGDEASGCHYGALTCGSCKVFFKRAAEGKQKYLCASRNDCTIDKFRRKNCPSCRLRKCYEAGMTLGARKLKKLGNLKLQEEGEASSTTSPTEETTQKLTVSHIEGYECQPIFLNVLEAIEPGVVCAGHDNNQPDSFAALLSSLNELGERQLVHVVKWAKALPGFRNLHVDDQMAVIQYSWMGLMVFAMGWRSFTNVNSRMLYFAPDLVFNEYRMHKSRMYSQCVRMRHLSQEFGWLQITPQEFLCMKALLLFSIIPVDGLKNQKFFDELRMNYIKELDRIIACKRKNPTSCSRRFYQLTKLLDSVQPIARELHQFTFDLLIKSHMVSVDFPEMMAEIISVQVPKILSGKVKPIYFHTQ
In short: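 MDA-kb2, MMTV-luc (AR/GR elements); 3,000 cells/well; cpd + 0.5 nM R1881 final; 16 hr 37C, 0% CO2; ONE-Glo 30 min RT; luminescence.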

Measured: Potency

C=COC(C)=O
not listed: [17] | [18] | [19] | [20]
inactive: all other assays above

CNC(C)Cc1ccccc1OC (stereo unspecified)
not listed: [10] | [11] | [12] | [20]
inactive: all other assays above

Cc1cc(=O)[nH]o1
not listed: [10] | [11] | [19]
inactive: all other assays above

CCCCC(CC)COP(=O)(Oc1ccccc1)Oc1ccccc1 (stereo unspecified)
not listed: [7] | [19] | [20]
inactive: all other assays above
